Over roughly 33,000 sequences, “E-score (-0.5 to 0.5)” has its median near -0.032; the highest 2% begin near 0.36. The list comes from a sample in which the highest values are over-represented; it also holds similar and randomly drawn sequences.
target: T1, Sko1 (UniProt Q02100); assay: PBM E-score (8-mer binding enrichment) (E-score (-0.5 to 0.5)); higher = stronger / more preferred TF binding; details: protein concentration: 200 nM; construct: GST-full length
T1 sequence: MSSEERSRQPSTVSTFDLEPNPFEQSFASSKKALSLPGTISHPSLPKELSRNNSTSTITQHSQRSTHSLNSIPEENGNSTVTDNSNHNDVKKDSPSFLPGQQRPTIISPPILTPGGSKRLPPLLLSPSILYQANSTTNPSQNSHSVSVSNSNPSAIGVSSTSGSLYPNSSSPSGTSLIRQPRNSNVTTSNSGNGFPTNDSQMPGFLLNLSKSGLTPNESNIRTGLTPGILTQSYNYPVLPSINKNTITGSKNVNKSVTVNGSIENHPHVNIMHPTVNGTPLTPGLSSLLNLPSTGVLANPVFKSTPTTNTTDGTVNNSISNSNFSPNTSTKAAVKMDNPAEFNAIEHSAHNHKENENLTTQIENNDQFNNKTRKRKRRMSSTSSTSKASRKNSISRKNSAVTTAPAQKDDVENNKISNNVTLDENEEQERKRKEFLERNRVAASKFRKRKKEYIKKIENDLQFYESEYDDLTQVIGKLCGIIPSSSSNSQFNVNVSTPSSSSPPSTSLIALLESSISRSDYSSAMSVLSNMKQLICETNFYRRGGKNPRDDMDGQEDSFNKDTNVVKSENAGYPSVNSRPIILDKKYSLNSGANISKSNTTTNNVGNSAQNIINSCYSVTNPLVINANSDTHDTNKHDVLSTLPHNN
Description: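 Universal 'all 10-mer' protein binding microarrays (Agilent AMADID 015681) probed with GST-tagged S. cerevisiae TFs (full-length or DBD) made by in vitro transcription/translation (PURExpress), about 100-200 nM. Bound TF was detected with fluorescent anti-GST. Each ungapped 8-mer (which stands for itself and its reverse complement) is scored by the PBM enrichment score (E-score), a modified Wilcoxon-Mann-Whitney statistic from -0.5 to +0.5, computed with the Universal PBM Analysis Suite. Scale: above 0.35 generally sequence-specific binding.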

| Sequence | PBM E-score |
| --- | --- |
| CAGACGTA | 0.387 |
| CACGATGG | -0.0649 |
| AATGACAC | 0.258 |
| AAGTGACC | -0.141 |
| CTTGAAAG | -0.0877 |
| AGCACGAA | 0.169 |
| ACCTTGTG | -0.0718 |
| AATACGCA | 0.407 |
| ATGACTCC | -0.00531 |
| CCTGCGTC | 0.122 |
| ACTGACGA | 0.364 |
| CCGTTTTA | -0.00533 |
| AGTACGCG | 0.236 |
| CTTATGAA | -0.0245 |
| TCGTCTCA | -0.0858 |
| CCGTACGC | 0.0653 |
| CACGTGTA | 0.399 |
| ATAACGTG | 0.377 |
| ATTCGTCA | 0.464 |
| ACTTAGCT | -0.211 |
| ACACGTAT | 0.463 |
| AATGCGTC | 0.185 |
| GCGCCATA | 0.0343 |
| GGCGGACC | -0.321 |
| ACTCAAAC | 0.0881 |

| Sequence | PBM E-score |
| --- | --- |
| CCCTGGCA | -0.34 |
| CGTAAACA | 0.374 |
| ACGTGATG | 0.442 |
| TCACGTAA | 0.472 |
| CCTGAGGC | -0.278 |
| CGCCGTGC | -0.189 |
| GAGAACCA | -0.127 |
| AAATTGAG | -0.0473 |
| AACTCCTT | -0.0253 |
| ACCTACGC | 0.293 |
| CAAGATTA | 0.11 |
| GCTACGAA | 0.239 |
| ACGTGGCT | 0.321 |
| CGAGCACG | 0.0337 |
| ACAATACA | 0.0868 |
| ACTTGTGG | -0.0685 |
| CACATCAC | 0.154 |
| CGACGTCC | 0.169 |
| CAGTCATC | -0.204 |
| ATTATGTC | 0.336 |
| GTACGGAC | -0.0428 |
| GATGACGC | 0.473 |
| AATATGAT | 0.254 |
| GGCTTGTA | -0.158 |
| ACTCCTAC | 0.0364 |

| Sequence | PBM E-score |
| --- | --- |
| GACCGCTC | -0.21 |
| GTTACTCA | 0.0403 |
| ATCACGTC | 0.42 |
| CATTACGA | 0.398 |
| ATGCCCTG | -0.17 |
| CCTACAAA | -0.0324 |
| ATGAAGGA | 0.0878 |
| GTTCGTTA | 0.107 |
| CATCTCGC | -0.129 |
| AGGTGTTC | -0.0318 |
| AGGACGAC | -0.114 |
| AGTGACAA | 0.0709 |
| ATCCACTA | -0.0731 |
| TCAGAGAA | 0.00926 |
| AGAGAGGC | -0.353 |
| CCGTACGA | 0.0901 |
| ACCGTACT | 0.00383 |
| AGGCCCAT | -0.288 |
| GCGCAACA | 0.175 |
| CCTGACGA | 0.24 |
| ACGACGAT | 0.127 |
| ATTGTTAC | 0.362 |
| ACCCGCGG | -0.0735 |
| CACGTTCA | 0.171 |
| AAGGTGCT | -0.238 |

| Sequence | PBM E-score |
| --- | --- |
| ACCTTCGT | 0.0282 |
| GTACCCCA | -0.19 |
| ACGATTAC | 0.369 |
| AGCGTATC | -0.0128 |
| AGACGTCA | 0.484 |
| CCGTCACC | 0.101 |
| AGAAGCTG | -0.0693 |
| ATAACGCG | 0.184 |
| CCCACTGC | -0.115 |
| CGTTATTA | 0.303 |
| CCCACGCC | -0.127 |
| CTACATCC | -0.0667 |
| ACCTAGCG | -0.0355 |
| ACGTCTCC | 0.322 |
| TCCCAAGA | -0.166 |
| ACGTGTTC | 0.36 |
| ACTCTTCC | -0.0697 |
| ACTCGAAA | 0.0248 |
| ATTCTTGC | 0.0625 |
| AGATTACC | 0.108 |
| AAGTATTG | 0.15 |
| CGTCAACG | 0.389 |
| ATGCCAAA | -0.0114 |
| TAGCGTCA | 0.398 |
| CCAACGTA | 0.387 |

| Sequence | PBM E-score |
| --- | --- |
| GACGTACC | 0.433 |
| AAAGAACT | -0.0725 |
| ACGGTTTA | -0.0562 |
| ATTCGTAA | 0.433 |
| ACGTTGTA | 0.394 |
| ATACGTCC | 0.369 |
| AAGCGTCA | 0.353 |
| AGTCAACG | 0.0691 |
| GTGATGTA | 0.397 |
| GCGTAGTA | 0.279 |
| AGTAATCA | 0.0126 |
| CGCGTATA | 0.244 |
| ACTGGTTC | -0.132 |
| ACGCCTGA | 0.15 |
| CTAATGAC | 0.299 |
| AGACGTCG | 0.21 |
| ATGATGCA | 0.376 |
| AACGTATT | 0.434 |
| GAAAAAAC | 0.201 |
| TGGCGGAA | -0.102 |
| CGTATTTA | 0.419 |
| CTGTCATC | 0.0473 |
| CGAACGTC | 0.238 |
| ACGTCCAC | 0.314 |
| CACGTATG | 0.426 |

| Sequence | PBM E-score |
| --- | --- |
| AAAGTCTT | 0.0148 |
| ATAATAGG | 0.114 |
| CGTAACCC | 0.289 |
| GTACGGTA | 0.207 |
| CCGTCGAC | -0.145 |
| AGGCACTA | -0.0926 |
| CTGTGCTC | 0.0303 |
| AACACCAA | 0.109 |
| ATACGGAT | 0.111 |
| CGAGCACA | -0.00253 |
| CGTCGTCC | -0.0443 |
| CTACGTAG | 0.449 |
| AACGTAAT | 0.48 |
| AACGCGTA | 0.287 |
| CTAATTGC | 0.104 |
| AGGCCTGC | -0.301 |
| AGTCATGA | 0.0664 |
| CCGTAATA | 0.288 |
| GATGACCA | 0.0721 |
| ACGTCAGG | 0.457 |
| CCACGTTA | 0.289 |
| GTGTAAGA | 0.0148 |
| CAATGATC | 0.0721 |
| ACTGAAGT | -0.0247 |
| CACGATCG | 0.0307 |

| Sequence | PBM E-score |
| --- | --- |
| ACCCTGAA | -0.0751 |
| ATGTACTG | -0.0689 |
| ACGTGGTG | 0.376 |
| CGTGATGA | 0.36 |
| CGGTCATA | 0.0986 |
| CTAATTAC | 0.323 |
| GCACTGCA | 0.0142 |
| GGTATTTA | 0.0513 |
| GGTAACAC | 0.0477 |
| GCGGGTAC | -0.0713 |
| TCTACGCA | 0.32 |
| CCATGACC | -0.0889 |
| GGAAAACC | -0.128 |
| ATCGTCCC | -0.0614 |
| GAATGACA | 0.249 |
| GGCAGCAC | -0.103 |
| GTGAGCCA | -0.0673 |
| CCGCGTCA | 0.377 |
| AACGCACA | 0.161 |
| ACATGACG | 0.474 |
| AAGACGAC | 0.0714 |
| GGTAATGA | 0.115 |

From the supplement of paper PMC3334620
